# Screening results deposited in PubChem BioAssay by National Center for Advancing Translational Sciences (NCATS).
# Sampled rows, rich in hits. Any-hit rate of the full collection: about 5.4%.
# Marburg entry inh: qHTS for inhibitors of binding or entry into cells for Marburg Virus; Marburg virus pseudotyped entry inhibition, cell reporter; AID 540276, 2011; Potency, µM (doses to about 37.8 µM), inactives show at the top dose activity change, negative = inhibition, actives largely listed as inhibitors; 1.8% of 300,000 active; calls by dose curve; tested in HEK293 cells
# FMDV antiviral: High Throughput Screening for Foot and Mouth Disease Virus Antivirals | FMDV antiviral cell-based qHTS | 1.2% of 410,000 active | AID 1159524, 2015 | Potency, µM (doses to about 57.9 µM), for the others: at the top dose activity change, negative = inhibition, hits mostly inhibitors; calls by dose curve; tested in HEK293T cells; further: read-out not given here; nearly all actives have a fitted effect of over 45% in size
# LASV entry inh: qHTS for Inhibitors of binding or entry into cells for Lassa Virus. Lassa virus pseudotype entry inhibition, cell reporter. Potency, µM (series often up to 37.9 µM), without a hit: at the highest dose activity change, negative = inhibition, hits mostly inhibitors. 1.2% of 300,000 active. AID 540256, 2011; calls by dose curve; tested in HEK293 cells; further: nearly all actives have a fitted effect of over 50% in size
# Vaccinia Venus: qHTS for Stage-Specific Inhibitors of Vaccinia Orthopoxvirus: Venus Reporter Primary qHTS; Vaccinia virus Venus reporter expression, fluorescence; Potency, µM (highest dose often 36.5 µM), inactives show at the top dose activity change, negative = inhibition, usual class: inhibitors; 0.46% of 330,000 active; AID 720580, 2013; calls by dose curve; tested in A549 cells; further: nearly all actives have a fitted effect of over 30% in size
# Sm TGR inh: qHTS Assay for the Inhibitors of Schistosoma Mansoni Peroxiredoxins | Schistosoma mansoni thioredoxin glutathione reductase (TGR), Q962Y6 | purified TGR, DTNB reduction, TNB absorbance 405 nm | Potency, µM (series often up to 114 µM), for inactives: at the highest dose activity change, negative = inhibition, most hits filed as inhibitors | 3% of 360,000 active; active means well fitted inhibition curve with a large enough effect; inconclusive means small, poorly fitted or top-dose-only effect; inactive means no such curve, though single readings can be large or run the other way; further: nearly all actives have a fitted effect of over 60% in size
#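 TGR 20 nM + NADPH 100 uM (dispensed conc.), cpd preinc 15 min RT; start with NADPH (500 uM addition) then DTNB (15 mM addition). Kinetic TNB absorbance, 405 nm filter. Four-parameter Hill fit across titration.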
# Vaccinia mCherry: qHTS for Stage-Specific Inhibitors of Vaccinia Orthopoxvirus: mCherry Reporter Primary qHTS; Vaccinia virus mCherry reporter infection, fluorescence; Potency, µM (highest dose often 36.5 µM), inactives show at the top dose activity change, negative = inhibition, usual class: inhibitors; 0.63% of 310,000 active; AID 720579, 2013; calls by dose curve; tested in A549 cells; further: nearly all actives have a fitted effect of over 35% in size
# * marks the source's active call; other numbers are inactive results; i = inactive; ? = inconclusive; nt = no result given; ! = not active in a repeat; [ ] = dose if it differs, or a comment. On the % scale 0 is the no-effect control and ±100 the full control effect; potency means the concentration at half of the fitted maximal effect.
SMILES,Marburg entry inh,FMDV antiviral,LASV entry inh,Vaccinia Venus,Sm TGR inh,Vaccinia mCherry
COc1ccc(-n2ncc3c(NC4CCCC4)ncnc32)cc1,nt,-32.7%,-3.6%[46.1 µM],-14.1%,-2.3%,-0.8%
O=C(NCc1ccco1)C1CCN(C(=O)c2cc3sccc3n2Cc2ccc(Cl)cc2)CC1,11.6µM*!,nt,?,?,-4.7%,?
Nc1c(C(=O)NCc2ccco2)nnn1Cc1ccccc1,10.7%,20.5%,13.0%,nt,-8.8%,nt
Cc1c(NC2=C(Cl)C(=O)N(c3ccccc3Cl)C2=O)c(=O)n(-c2ccccc2)n1C,8.2%,4.1%,2.8%,-5.5%,39.8µM*,-6.1%
COc1ccc(-n2c(CNC(=O)c3cccc(OC)c3OC)nnc2SC)cc1,nt,-4.5%,nt,5.8%,nt,-11.1%
Cc1cc(C)c2nc(NC(=O)C3CC(=O)N(Cc4ccco4)C3)sc2c1 (configuration not stated),?,-13.2%,-10.0%,-22.5%,-25.5%,-12.0%
CCCC(=O)Nc1ccc(Sc2ccc([N+](=O)[O-])cc2)cc1,20µM*,?,10µM*,-28.3%,?,nt
CCC(=O)N1CCc2cc(S(=O)(=O)CCC(=O)N3CCN(c4cccc(C)c4)C(C)C3)ccc21 (configuration not stated),-18.2%[46.1 µM],0.0%,-27.9%[46.1 µM],-5.9%,10.1%,-10.8%
c1c2c(cc3sc(N4CCOCC4)nc13)OCCO2,?,-86.2%,5.17µM*,nt,1.0%,nt
COC(=O)[C@@H]1CC[C@H](C)[C@@H](c2ccc(C)cc2)N1C(=O)c1ccc(C=NOC[C@@H](O)[C@H]2O[C@@H]3OC(C)(C)O[C@H]3[C@@H]2O)cc1,27.8%[14.2 µM],nt,9.8%[14.3 µM],nt,nt,nt
CCC(=O)NC(c1ccco1)c1cc(Br)c2cccnc2c1O (configuration not stated),nt,-25.0%,nt,nt,35.5µM*,nt
Cc1ccc(NC(=O)c2nc(S(C)(=O)=O)ncc2N(Cc2ccc(C(C)(C)C)cc2)Cc2ccco2)cc1C,4.7%[46.1 µM],-11.3%,-24.0%[46.1 µM],-3.5%,-4.6%,-3.2%
O=c1[nH]c(=O)n(C2CCCCCC2)c(O)c1C=NCc1ccc(F)cc1,-10.4%,0.0%,?,-11.7%,-11.5%,-23.1%
O=C(CSc1nnc(-c2cccc(Br)c2)o1)NCC1CCCO1 (configuration not stated),nt,-10.8%,nt,14.1µM*,nt,?
COc1ccc(CNC(=O)CN(c2ccc(C(C)=O)cc2)S(=O)(=O)c2ccc(C)cc2)cc1OC,?,7.1%,-25.7%,-15.1%,nt,i
C=CCCc1ccc(C#N)c(SCc2c(C(=O)OCC)c3cc(OC(C)=O)c(Br)cc3n2C)n1,?,?,7.94µM*,-3.7%,-13.3%,i
O=C(NCc1nnc2n1CCN(Cc1cc(F)cc(F)c1)CC2)c1cccc(F)c1,nt,2.2%,nt,-26.4%,nt,?
CSc1ccccc1NC(=O)CN(C)Cc1c(O)ccc2ccccc12,-2.6%[46.1 µM],3.2%,6.7%,-7.9%,0.794µM*,-21.9%
Cc1cc(C)c(NC(=O)c2cc(S(=O)(=O)N3CCCC3)cn2C)c(C)c1,nt,2.2%,-13.9%[46.1 µM],-6.5%,2.1%,-17.2%
CCC(OC(=O)c1cccs1)C(=O)NCc1ccco1 (configuration not stated),15.3%,-13.7%,20.1%,nt,56.2µM*,nt
CCN(CC)CCCNC(=O)c1c(O)c2ccccc2n(Cc2ccccc2)c1=O,14.1µM*,-17.3%,?,?,3.5%,?
CCOc1ccc(CCNC(=O)c2cc3sccc3n2C)cc1OCC,7.08µM*,?,-25.7%,-13.5%,2.8%,-21.3%
COc1cccc([C@H]2Oc3ccc(OC)cc3/C(=N\OC[C@@H](O)COCc3ccco3)[C@@H]2O)c1,13.6%[14.2 µM],nt,nt,nt,nt,nt
CC(C)C(NS(C)(=O)=O)c1nnc2n1CCN(Cc1ccc(C#CC(C)(C)O)cc1)CC2 (configuration not stated),nt,-0.3%,nt,-3.1%,nt,-13.2%
